Laboratory results published in PubChem BioAssay (NCATS).
Inconclusive results are not listed. Entries that show only a call come without a potency. Calls of active or inactive are those of the source. Calls follow the shape of the dose curve; as a rule, active = well fitted curve in the direction sought with a large enough effect; inconclusive = small, poorly fitted or top-dose-only effect, or another doubt; inactive = no such curve, though single readings can be large; an effect the other way counts as inactive or inconclusive.

Molecular target: Beta-2 adrenergic receptor (Homo sapiens) (UniProt P07550)
Sequence (P07550 whole entry, looked up): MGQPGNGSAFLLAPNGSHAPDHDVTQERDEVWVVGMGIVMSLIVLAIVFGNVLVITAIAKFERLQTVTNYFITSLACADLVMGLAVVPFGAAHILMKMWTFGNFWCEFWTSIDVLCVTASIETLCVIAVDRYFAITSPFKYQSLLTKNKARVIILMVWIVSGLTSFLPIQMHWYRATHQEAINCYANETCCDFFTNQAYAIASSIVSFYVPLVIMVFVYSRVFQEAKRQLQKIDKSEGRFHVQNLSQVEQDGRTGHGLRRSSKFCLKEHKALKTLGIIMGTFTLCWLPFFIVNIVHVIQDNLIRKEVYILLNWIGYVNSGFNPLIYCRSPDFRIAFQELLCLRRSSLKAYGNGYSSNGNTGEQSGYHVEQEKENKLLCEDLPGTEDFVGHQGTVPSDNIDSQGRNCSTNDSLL
Experiment: qHTS validation assay of beta-arrestin-biased ligands of beta2-adrenergic receptor (AID 485366)
Conditions: cell-based beta-arrestin recruitment to ADRB2, qHTS; series mostly up to 46.1 µM
Outline: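 Agonism was measured as beta-arrestin recruitment to recombinant beta2-AR, releasing tTA to drive luciferase. Cells were exposed for 18 hr at 37 degrees C to a series up to 46 microM. %Activity from corrected luminescence gave concentration-response curves.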

Compound	outcome
C=CC(N)CCC(=O)O (centres undefined)	inactive
O=C(O)c1cc(=O)c2c(Cl)cc(Cl)cc2[nH]1	inactive
c1ccc(-c2ccccn2)nc1	inactive
CN1CCC[C@H]1c1cccnc1	inactive
O=c1[nH]c2cc([N+](=O)[O-])c([N+](=O)[O-])cc2[nH]c1=O	inactive
Cc1ccc(C(=O)O[C@H](C(=O)O)[C@@H](OC(=O)c2ccc(C)cc2)C(=O)O)cc1 (tested in a mixture with another compound)	inactive
Brc1c(Br)c(Br)c2n[nH]nc2c1Br	inactive
C[N+](C)(CCCCCC[N+](C)(C)CCCN1C(=O)c2cccc3cccc(c23)C1=O)CCCN1C(=O)c2cccc3cccc(c23)C1=O	inactive
CC1(C)CCC=[N+]1[O-]	inactive
NCCCCC(=O)O	inactive
S=C(S)OC1CC2CC1C1CCCC21 (centres undefined)	inactive
O=C(O)CC1CCCc2ccccc2C1O (centres undefined)	inactive
O=C(O)CNC(=O)C(CS)Cc1ccccc1 (centres undefined)	inactive
NCCCCCCCCCCN	inactive
NCCSSCCN	inactive
Cn1c(=O)c2[nH]c(-c3ccccc3)nc2n(C)c1=O	inactive
CC1CN(S(=O)(=O)c2cccc3cnccc23)CCN1 (centres undefined)	inactive
N=C(N)SCCc1ccc(CCSC(=N)N)cc1	inactive
O=C(O)[C@@H]1C[C@@H](C(=O)O)N1	inactive
CCCCCCCCCCCCCCCC(=O)NCC(COP(=O)([O-])OCC[N+](C)(C)C)OCC (centres undefined)	inactive
CC(=O)N[C@H](C(=O)O)C(C)(C)SN=O	inactive
NC(=O)C(=O)O	inactive
O=C(O)c1cc(=O)c2ccccc2[nH]1	inactive
COc1cc(C(O)CO)ccc1OS(=O)(=O)O (centres undefined)	inactive
CN(C)c1nc(N)c(C(=O)N=C(N)N)nc1Cl	inactive
C[C@@H](CN1CCC(Cc2ccccc2)CC1)[C@@H](O)c1ccc(O)cc1	inactive
OCC1O[C@H](O)C(Cl)C(O)C1O (some centres undefined)	inactive
CC(=O)SCC[N+](C)(C)C	inactive
O=C1O/C(=C/Br)CCC1c1cccc2ccccc12 (centres undefined)	inactive

Molecular target: ATP-dependent 6-phosphofructokinase (Trypanosoma brucei brucei) (UniProt O15648)
Sequence (O15648 whole entry, looked up): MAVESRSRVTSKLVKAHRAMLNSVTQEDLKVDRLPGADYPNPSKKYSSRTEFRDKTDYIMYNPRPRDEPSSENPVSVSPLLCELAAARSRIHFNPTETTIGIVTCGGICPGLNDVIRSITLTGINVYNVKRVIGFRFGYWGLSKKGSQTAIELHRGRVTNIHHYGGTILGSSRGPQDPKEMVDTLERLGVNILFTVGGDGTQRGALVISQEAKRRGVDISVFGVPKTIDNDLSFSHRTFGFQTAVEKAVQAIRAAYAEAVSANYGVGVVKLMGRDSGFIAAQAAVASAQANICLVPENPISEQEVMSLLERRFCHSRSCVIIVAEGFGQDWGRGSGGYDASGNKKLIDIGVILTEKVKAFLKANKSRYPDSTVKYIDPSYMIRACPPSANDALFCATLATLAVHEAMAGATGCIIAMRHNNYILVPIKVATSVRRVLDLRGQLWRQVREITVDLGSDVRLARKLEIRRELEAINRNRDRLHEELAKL
Experiment: qHTS Validation Assay to Find Inhibitors of T. brucei phosphofructokinase (AID 485368)
Conditions: T. brucei PFK enzyme assay, qHTS 7-point titration; series mostly up to 57.5 µM
Outline: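 ADP-Glo luminescence, two-step: residual ATP depleted, then ADP converted to ATP for luciferase. Enzyme 1.25 nM, F6P 0.5 mM, ATP 0.1 mM, pH 8.0 TEA buffer, 45 min RT. Curves fitted and classed by quality and efficacy.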

Compound	Potency
O=C(O)c1cc(=O)c2c(Cl)cc(Cl)cc2[nH]1	inactive
CN1CCC[C@H]1c1cccnc1	inactive
O=c1[nH]c2cc([N+](=O)[O-])c([N+](=O)[O-])cc2[nH]c1=O	inactive
Cc1ccc(C(=O)O[C@H](C(=O)O)[C@@H](OC(=O)c2ccc(C)cc2)C(=O)O)cc1 (tested in a mixture with another compound)	inactive
S=C(S)OC1CC2CC1C1CCCC21 (centres undefined)	inactive
O=C(O)CC1CCCc2ccccc2C1O (centres undefined)	inactive
O=C(O)CNC(=O)C(CS)Cc1ccccc1 (centres undefined)	inactive
NCCSSCCN	inactive
CN1C2CCC1CC(OC(=O)C(O)c1ccccc1)C2 (centres undefined)	inactive
Cn1c(=O)c2[nH]c(-c3ccccc3)nc2n(C)c1=O	inactive
CC1CN(S(=O)(=O)c2cccc3cnccc23)CCN1 (centres undefined)	inactive
N=C(N)SCCc1ccc(CCSC(=N)N)cc1	inactive
NC(=O)C(=O)O	inactive
C[C@@H](CN1CCC(Cc2ccccc2)CC1)[C@@H](O)c1ccc(O)cc1	inactive
CC(=O)SCC[N+](C)(C)C	inactive
